Values joined by “and” are separate entries in the source; they are usually repeats but may differ in a detail not shown here. Identical values can stand only once. About 3,100 (0.86%) of roughly 360,000 compounds were called active. What follows is part of a selection rich in actives, with near analogues and random picks from the rest. Unmarked numbers belong to inactive results.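 The calls were made as follows: active = at least 50% inhibition at 5 µM, scaled per plate between neutral and stimulator controls; inactive = the rest.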

The inhibition is the change of the read-out against control, counted positive when it falls.

This experiment in a line: inhibitors of PAF-induced NF-kB signaling, primary screen, cell-based, GFP fluorescence, uHTS (AID 588850).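 Also: PAF is a Pseudomonas aeruginosa culture filtrate used as stimulus; plate controls were PAF-stimulated DMSO wells for no effect and unstimulated DMSO wells for full effect.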 The settings on record: KKLEB NF-kB-GFP reporter, GFP fluorescence overnight, at 5 µM, hits give high values.
With `CC1(C(=O)NS(=O)(=O)c2ccccc2)CCN1C(=O)C/C=C/c1ccccc1` (stereo not given), the inhibition was 0.3%.

Consider `COc1cccc(OC)c1C(=O)Nc1ccc(Cc2ccncc2)cc1`, for which the inhibition was -1.5%.

Regarding `O=C(CCl)N(Cc1cccc([N+](=O)[O-])c1)c1cccc(Cl)c1`, the inhibition was 90.5% (active).

As to `CCOc1ccc(C(=O)NC(=S)Nc2ccc(NC(=O)C(C)C)cc2)cc1[N+](=O)[O-]`, the inhibition was 0.2%.

On to `CN(CC(=O)NCCc1ccccn1)S(=O)(=O)c1ccc(Cl)cc1`, for which the inhibition is -8%.

In the case of `O=C(Nc1ccc(Br)c2cccnc12)c1ccc(Cn2cc([N+](=O)[O-])cn2)o1`, the inhibition is 14.3%.

Regarding `COc1cccc(NCCC(=O)c2cccc([N+](=O)[O-])c2)c1`, the inhibition is -10.5%.

For the molecule `O=c1[nH]c(/C=C/c2cccc(Br)c2)nc2ccccc12`, the inhibition was 20.4%.

`COc1ccc(S(=O)(=O)/N=C2\C=C(NS(=O)(=O)c3ccccc3)C(=O)c3ccccc32)cc1`: the inhibition was 45%.

In the case of `COc1cc(/C=C/C(=O)O)cc(S(=O)(=O)Nc2ccccc2C(=O)NCCc2ccccc2)c1OC`, the inhibition was -10.9%.

As to `Cc1nn(C(C)C(=O)N2CCOCC2)c(=O)c2nn(-c3ccccc3)c(C)c12` (stereo not given), the inhibition is 1.5%.

On to `CC(=O)Nc1ccc(NC(=O)C(C)OC(=O)c2ccccc2C(=O)c2ccc(Cl)c([N+](=O)[O-])c2)cc1` (stereo not given), for which the inhibition is 81.1% (active).

Take `CCN(Cc1ccccc1)C(=O)CSc1nc(C)cc2c1C(=O)OC2`: the inhibition was 5%.

Regarding `COC1(C2=NCCN2)COc2ccccc2O1` (stereo not given), the inhibition was 9.5%.

For the molecule `O=C(NC1CCN(C(=S)NCc2ccco2)CC1)c1ccc(F)cc1`, the inhibition was -0.1%.

`Cc1ccc(CCC(=O)Nc2ncc(Cc3cc(Cl)ccc3Cl)s2)o1`: the inhibition is 64% (active).

As to `CC(C)n1cnc2c(Nc3cccc(Cl)c3)nc(N(CCO)CCCO)nc21`, the inhibition was 72.6% (active).

On to `Cc1cc(Br)cn2c(Cc3cccc(F)c3)c(-c3cccc(Br)c3)nc12`, for which the inhibition is 47.6%.

For `S=C(NN=Cc1ccccn1)Nc1ccccn1`, the inhibition was 73.7% (active).

Consider `COc1ccc(/C=C/c2nnc(NC(=O)C(C)C)s2)cc1`, for which the inhibition was 17.7%.

For the molecule `CC(C)CC1(C(=O)NCc2ccccn2)C=CCN1C(=O)c1ccccc1` (stereo not given), the inhibition was -3.1%.

On to `CCCCCC(=O)N1C[C@H](O)[C@@H](n2cc(COC(=O)c3ccccc3)nn2)C[C@@H]1c1ccc(C)cc1`, for which the inhibition was -3.3%.

As for `CCOC(=O)c1sc2nc(C)nc(SCC(N)=O)c2c1C`, the inhibition was 11.9%.

For `CC1(C(=O)O)CCCN(C(=O)/C=C/c2ccccc2)C1` (stereo not given), the inhibition is -1.6%.

For the molecule `O=C(Nc1ccccc1Cl)/C(Cl)=C(\Cl)S(=O)c1ccccc1` (stereo not given), the inhibition was 82.8% (active).

With `COCCCN(C(=S)Nc1c(C)cc(C)cc1C)C(C)c1ccncc1` (stereo not given), the inhibition is -10.4%.

For the molecule `O=C(Nc1ccc(S(=O)(=O)N2CCCCCC2)cc1)c1c(F)cccc1F`, the inhibition is -20.3%.

Regarding `CC(=O)c1cccc(-c2cnc3c(NC=O)cc(-c4cccc(C(=O)N(C)C)c4)cn23)c1`, the inhibition is 0.7%.

Consider `CC(C)CC1C(=O)N(Cc2cn(Cc3ccco3)nn2)CCS(=O)(=O)N1Cc1ccc(-c2ccc(Cl)c(Cl)c2)cc1` (stereo not given), for which the inhibition is 66.8% (active).

As to `COc1ccc(NC(=O)C2Cc3c(-c4ccc5c(c4)OCO5)ccnc3O2)cn1` (stereo not given), the inhibition is 15.9%.

For the molecule `Cc1cc(C)nc(S/C=C/C(=O)c2ccccc2)n1`, the inhibition is 71.8% (active).

Consider `Cc1ccc(S(=O)(=O)/N=C2\C=C(NS(=O)(=O)c3ccc(C)cc3)C(=O)c3ccccc32)cc1`, for which the inhibition is 68.9% (active).

As to `COc1ccc(-c2cc3nc(NCCOc4ccccc4)ccn3n2)cc1`, the inhibition was 20.8%.

On to `CCN1CCC2(CCN(Cc3cn[nH]c3-c3ccc(OC)c(F)c3)C2)C1` (stereo not given), for which the inhibition is 11%.

In the case of `Cc1cc(OC(=O)c2ccccc2)c([N+](=O)[O-])c(=O)[nH]1`, the inhibition was 4.2%.

For `O=C(O)c1cc(S(=O)(=O)N(Cc2ccccc2)c2cccc(C(F)(F)F)c2)ccc1Cl`, the inhibition was -4.7%.

In the case of `CCOc1ccc(CCN2C(=S)N([C@@H](CC(C)C)CN3CCC[C@@H]3CN3C(=S)NC[C@@H]3Cc3ccc(O)cc3)C[C@@H]2Cc2ccc(O)cc2)cc1`, the inhibition is 40.9%.

In the case of `Nc1nonc1-n1nnc(C(=O)N/N=C/c2ccc(Cl)cc2)c1-c1ccc2c(c1)OCO2`, the inhibition was 52.5% (active).

With `COc1ccccc1N1CCN(C(=O)c2cc(=O)c3cc(C)cc(C)c3o2)CC1`, the inhibition was 51% (active).

`C#C[C@]1(O)CC[C@H]2[C@@H]3CCC4=CC(=O)CC[C@@H]4[C@H]3CC[C@@]21CC`: the inhibition was 3.1% and 6.1%.

For `O=C(Nc1cccc2ccccc12)c1onc2c1CCCC2`, the inhibition was -10.2%.

For the molecule `CC1CCCC(NC(=O)COC(=O)c2ccccc2C(=O)N(C)C2CCCCC2)C1C` (stereo not given), the inhibition is 17.7%.

With `CCn1ncc(Br)c1C(=O)Nc1cc(C)ccc1F`, the inhibition was 4.3%.

With `O=C(N/N=C/c1ccccn1)c1cccc(NC(=O)c2ccc(Cl)cc2)c1`, the inhibition is 8.6%.

With `O=C(C1CCCO1)N1CCN(C(=S)NC2CC2)CC1` (stereo not given), the inhibition is 3.7%.

For the molecule `CCCCc1nc(NCCN)c(C#N)c2c1CSC(C)(C)C2`, the inhibition is 2.5%.

As to `O=C1CCC(C(=O)N2CCN(c3ccccc3Cl)CC2)CN1CC1CCCCC1` (stereo not given), the inhibition was 25%.

With `COc1cc(OC)c(C(=O)NNC(=O)c2ccc(NS(=O)(=O)c3cccs3)cc2)cc1OC`, the inhibition is 0.1%.

As for `C=CCN(c1ccc(C(N)=O)cc1)S(C)(=O)=O`, the inhibition was -12%.

As to `CCCCCCCCc1c(O)nc(-n2[nH]c(C)c(CCO)c2=O)[nH]c1=O`, the inhibition was 12.1%.

With `O=C(COC(=O)c1cccnc1Cl)Nc1ccc(S(=O)(=O)N2CCOCC2)cc1`, the inhibition is 5.3%.

`Cc1cc(OC(=O)c2ccccc2Cl)ccc1N1C(=O)CCC1=O`: the inhibition is -7.9%.

In the case of `CN(CC(=O)O)S(=O)(=O)c1ccc2oc3ccccc3c2c1`, the inhibition is -19.3%.

Consider `Cc1ncc(CC(=O)n2cc(C(=O)c3cc(Cl)ccc3O)cn2)s1`, for which the inhibition was 60.8% (active).

For the molecule `CCCCOc1ccc(C(=O)NCC(=O)OCC(=O)c2c(N)n(C)c(=O)n(C)c2=O)cc1`, the inhibition is 14.9%.

For `COCCCN(C(=O)Cn1ncc2c(=O)oc3ccc(C)cc3c21)C(C)c1ccncc1` (stereo not given), the inhibition was 1.3%.

With `O=S(=O)(c1ccc(-c2ccno2)s1)N1CCCCC1`, the inhibition was 7.2%.

Regarding `Cn1cnnc1SCC(=O)Nc1ccc(N2CCOCC2)cc1`, the inhibition was -8.2%.

With `COc1ccc(NC(=S)N2N=CCC2c2ccccc2)cc1` (stereo not given), the inhibition is 5.1%.

Take `O=C(Nc1ccc(-n2cccn2)cc1)C1CCN(Cc2ccsc2)CC1`: the inhibition is 9.7%.

For `COc1ccc(-c2cc(C(=O)N(C)CC(=O)Nc3ccccc3Cl)c3ccccc3n2)cc1OC`, the inhibition was 22.9%.

Regarding `CCN(CC)CCn1c(/N=C/c2cc(Br)ccc2O)nc2ccccc21`, the inhibition is 2.3%.

For the molecule `Nc1nnc(C2CCCC2)s1`, the inhibition was 0%.

Take `COc1ccc(C(CC(=O)c2ccccc2)S(=O)(=O)c2ccccc2)cc1` (stereo not given): the inhibition was -3.5%.

As for `OC[C@@H]1CN(Cc2ccc(-c3ccccc3)cc2)C[C@H](n2cnc3c(NC4CCCC4)ncnc32)O1`, the inhibition is -0.3%.

With `Cc1ccnc(NS(=O)(=O)c2ccc(NC(=O)c3oc4ccc(F)cc4c3C)cc2)n1`, the inhibition is 8.7%.

Regarding `COc1cc(C2c3cc4c(cc3C(O)C3COC(=O)C23)OCO4)cc(OC)c1OC` (stereo not given), the inhibition was 50.8% (active).

With `Cc1cc(C(=O)CCC(=O)NNC(=O)c2ccccc2O)c(C)s1`, the inhibition is -22%.

Take `COc1cc(NC(=O)c2[nH]cnc2C(N)=O)cc(C(=O)Nc2cccc(C(F)(F)F)c2)c1`: the inhibition is 53.2% (active).

As for `COc1ccc(N(CC(=O)N/N=C/c2cccc3c2OCCO3)S(=O)(=O)c2ccc(NC(C)=O)cc2)cc1`, the inhibition is -5.5%.

Turning to `O=C(Nc1ccc(Cl)cc1)Nc1nnc(/C=C/c2ccccc2)s1`, the inhibition was 51.2% (active).

For the molecule `Cc1sc2nc(CC(N)=O)[nH]c(=O)c2c1-c1ccccc1`, the inhibition was -3.2%.

As for `COc1ccccc1OCc1ccc(C(=O)N2CCN(C)CC2)o1`, the inhibition is 6.4%.

Regarding `O=C(Cc1ccc(Cl)c(Cl)c1)Nc1ccc(SC(F)F)cc1`, the inhibition was 60.8% (active).

For `COc1cccc(CC(=O)N2CCCC(CCC(=O)N3CCN(c4ccccn4)CC3)C2)c1` (stereo not given), the inhibition was 12.7%.

For `O=C(/C=C/c1ccc(Cl)c([N+](=O)[O-])c1)c1ccc(O)cc1`, the inhibition was 66.4% (active).

Consider `COc1cccc(C(O)c2nc(-c3ccc(C)c(C)c3)cs2)c1` (stereo not given), for which the inhibition was 17.1%.

For the molecule `CC(C)Cc1nn2c(=O)cc(O)nc2s1`, the inhibition is -9.2%.

For the molecule `Cc1noc(C)c1S(=O)(=O)Nc1cc(C(F)(F)F)ccc1N1CCOCC1`, the inhibition is 2.4%.

As to `CCOC(=O)c1c(NC(=O)CSc2nccc(=O)[nH]2)sc(C)c1C`, the inhibition is -8.3%.

Turning to `COCOCCn1cc(CN2CCS(=O)(=O)N(Cc3ccc(-c4ccccc4)cc3)C(CC(C)C)C2=O)nn1` (stereo not given), the inhibition is 23.5%.

In the case of `COc1ccccc1NS(=O)(=O)c1ccc(C(=O)N2CCN(c3ccccc3O)CC2)cc1`, the inhibition is 6.4%.

For the molecule `CN(C)C(=O)c1cccc(-c2cnc3sc(NCc4ccc5c(c4)OCO5)nn23)c1`, the inhibition is 82.2% (active).

For the molecule `CCCOc1ccc(-c2c(C(=O)N/N=C/c3ccco3)nnn2-c2nonc2N)cc1`, the inhibition was -21.8%.

As for `O=C(O)c1ccc2c(=O)n3c(nc2c1)/C(=C/c1ccc(Cl)c([N+](=O)[O-])c1)CC3`, the inhibition is -4%.

Regarding `CCOC(=O)c1ccc(-c2ccc3ncnc(N(C)Cc4sccc4C)c3c2)o1`, the inhibition was 32.3%.

Take `Nc1[nH][nH]c(=O)c1N=Nc1ccc2c(c1)OCO2`: the inhibition is -6.6%.

Turning to `CC(=O)c1ccc(-c2cnc3c(NC=O)cc(-c4cccc(NS(C)(=O)=O)c4)cn23)cc1`, the inhibition is 74.7% (active).

For the molecule `O=C(Cn1c(NCCO)nc2ccccc21)c1ccc(Cl)cc1Cl`, the inhibition is 1.6%.

With `OC[C@@H]1CN(C2CCCC2)C[C@H](n2cnc3c(NC4CCC4)ncnc32)O1`, the inhibition is 6.2%.

These data come from PubChem BioAssay AID588850 (Sanford-Burnham Center for Chemical Genomics, 2011).
